Screens deposited in PubChem BioAssay by National Center for Advancing Translational Sciences (NCATS).
TRPV1 agonist: HTS Assay for Compounds that Act as Agonists of the Vanilloid Receptor 1; hit rate 0.19% among 320,000; activation, % at 8.33 µM; AID 540275, 2011; TRPV1-expressing cells, Fluo-8 calcium influx, agonist mode; Transient receptor potential cation channel subfamily V member 1 (Homo sapiens), Q8NER1; in the data active = activation above about 80%; inconclusive = between about 30% and that limit; also: 0% is about no effect
Target sequence (Q8NER1 whole entry, looked up): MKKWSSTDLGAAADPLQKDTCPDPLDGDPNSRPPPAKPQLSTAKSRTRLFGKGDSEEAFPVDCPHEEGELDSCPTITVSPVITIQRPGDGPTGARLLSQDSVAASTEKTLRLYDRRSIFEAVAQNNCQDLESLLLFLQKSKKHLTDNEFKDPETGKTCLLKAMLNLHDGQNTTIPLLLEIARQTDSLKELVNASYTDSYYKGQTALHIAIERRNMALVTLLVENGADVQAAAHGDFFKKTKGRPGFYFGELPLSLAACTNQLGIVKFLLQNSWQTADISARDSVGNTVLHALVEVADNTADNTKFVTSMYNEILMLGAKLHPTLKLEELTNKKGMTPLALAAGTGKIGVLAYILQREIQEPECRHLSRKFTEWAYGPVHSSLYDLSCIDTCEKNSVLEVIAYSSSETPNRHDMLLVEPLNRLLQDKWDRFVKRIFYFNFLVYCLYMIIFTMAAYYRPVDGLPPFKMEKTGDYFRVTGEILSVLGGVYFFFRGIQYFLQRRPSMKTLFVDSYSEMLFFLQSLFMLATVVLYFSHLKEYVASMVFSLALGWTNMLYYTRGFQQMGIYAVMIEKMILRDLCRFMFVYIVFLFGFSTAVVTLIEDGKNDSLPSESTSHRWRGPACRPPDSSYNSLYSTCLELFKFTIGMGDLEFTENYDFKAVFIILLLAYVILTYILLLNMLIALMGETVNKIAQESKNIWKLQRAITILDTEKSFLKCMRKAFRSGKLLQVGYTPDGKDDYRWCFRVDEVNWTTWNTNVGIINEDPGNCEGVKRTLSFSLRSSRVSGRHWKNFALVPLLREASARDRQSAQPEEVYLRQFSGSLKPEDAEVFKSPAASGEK
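Fluo-8 calcium influx in TRPV1-expressing cells, kinetic read (ex 480/em 520 nm). Compound added and read 3 min for agonist activity, followed by capsaicin at EC20 final and 2 min further read for enhancement.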
D1 potentiator: Potentiators of Human D1 Dopamine Receptor: qHTS; D(1A) dopamine receptor (Homo sapiens), P21728; HEK293 TREx D1 cells, calcium flux, dopamine EC20 potentiation; potentiation, % at 10 µM; hit rate 0.036% among 360,000; AID 504651, 2011; in the data active = potentiation above about 30%; also: 0% is about no effect
D1 agonist: Allosteric Agonists of the Human D1 Dopamine Receptor: qHTS; D(1A) dopamine receptor (Homo sapiens), P21728; HEK293 T-REx D1 cells, calcium flux, agonist mode; activation, % at 2 µM; hit rate 1% among 360,000; AID 504660, 2011; in the data active = activation above about 30%; also: 0% is about no effect
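Tetracycline-induced HEK293 TREx D1 cells, force-coupled to calcium signalling, were dye-loaded with a no-wash calcium kit. Compound was pin-added after a 10 s baseline. Fluorescence was read kinetically at 1 cycle/s for 180 s, with calcium rises flagged as agonism.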
TRPV1 PAM: HTS Assay for Compounds that Act as Potentiators of the Vanilloid Receptor 1; hit rate 0.02% among 320,000; TRPV1-expressing cells, Fluo-8 calcium influx, capsaicin EC20 potentiation; AID 540277, 2011; potentiation, % at 8.33 µM; Transient receptor potential cation channel subfamily V member 1 (Homo sapiens), Q8NER1; in the data active = potentiation above about 80%; inconclusive = between about 30% and that limit; also: 0% is about no effect
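TRPV1-expressing cells were cultured overnight at 35.5C and loaded with Fluo-8 calcium dye for 40 to 90 min at room temperature. After a 10 s baseline, compound was added and calcium influx was read kinetically for 3 min (ex 480/em 520 nm).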
D1 antag: Antagonist of Human D 1 Dopamine Receptor: qHTS. D(1A) dopamine receptor (Homo sapiens), P21728. HEK293 TREx D1 cells, calcium flux, dopamine EC80; active compounds read low. activity change, negative = inhibition, % at 10 µM. hit rate 3.2% among 360,000; in the data active = activity change below about -30%; also: % is scaled to controls: 0 for no effect and ±100 for the full control effect
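Tetracycline-induced HEK293 Trex D1 cells, force-coupled to calcium, dye-loaded; compounds added and read 180 s, then EC80 dopamine added and calcium flux tracked kinetically another 180 s.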
An asterisk follows results filed as active; ? = inconclusive; · = not tested or not shown. Rows were chosen to be rich in hits. Some 4.2% of all compounds tested hit in one or more screens of this group.

SMILES	TRPV1 agonist	D1 potentiator	D1 agonist	TRPV1 PAM	D1 antag
COc1ccc(Br)cc1CN(C)CC(=O)NCc1ccc(F)cc1	11.5	-1.9	-0.5	-5.8	1.0
CN(Cc1ccccc1)C(=O)COC(=O)c1ccccc1NS(=O)(=O)c1cccc(N)c1	0.2	-6.4	5.6	17.0	-31.7*
CCCCN1C(=O)c2[nH]nc(-c3ccccc3O)c2C1c1cc(Br)c(O)c(OC)c1 (stereo not given)	·	-1.7	0.2	·	-14.7
Cn1c(C(=O)O)c(CC(=O)Nc2ccc(F)cc2F)c2ccccc21	-1.5	-1.0	0.1	?	-50.4*
CCOc1ccc(NC(=O)c2nn(C)c3c2COc2ccccc2-3)cc1	·	-0.8	4.1	·	-18.9
Cc1ccccc1/C=C/C1=NCCN1	0.1	-7.5	-0.3	0.5	-43.0*
O=C(Nc1ccccc1C(F)(F)F)c1ncoc1-c1ccco1	·	1.6	6.6	·	9.0
Cc1ccc(NC(=O)CS(=O)CC(=O)N(c2ccccc2F)C(C)C(=O)NC2CCCC2)cc1 (stereo not given)	-0.6	-10.8	2.0	-4.0	15.7
O=C(c1n[nH]c(=O)c2ccccc12)N1CCN(Cc2ccc3c(c2)OCO3)CC1	0.8	-1.7	5.2	-6.9	19.2
CN=c1scc(-c2ccccc2F)n1/N=C/c1ccc[nH]1	-2.3	-1.6	0.7	1.8	7.4
CC(C)(C)OC(=O)NCc1nnc(C(C(=O)OCc2ccccc2)c2ccccc2)s1 (stereo not given)	·	-6.5	1.2	·	-18.2
COc1ccccc1C(=O)NC1(C(F)(F)F)C(=O)Nc2c1c(=O)[nH]c(=O)n2-c1ccc(F)cc1 (stereo not given)	·	-0.8	-1.1	·	11.2
O=C(NCC1CCCO1)c1c(O)c2cccc3c2n(c1=O)CC3 (stereo not given)	7.2	7.2	1.2	-3.4	0.9
O=C(CSc1cccc[n+]1[O-])N1CCCCCC1	0.8	0.8	2.5	-6.5	-33.9*
Nc1nonc1-c1nc2ccccc2n1CC(=O)Nc1cccc(Cl)c1Cl	·	0.1	3.1	·	-19.1
CC12CCC(C(=O)N(CC(=O)O)C1=O)C2(C)C (stereo not given)	1.4	4.9	0.0	5.1	-51.8*
CCOc1cc2[nH]c(=S)n(C3CCN(Cc4ccccc4)CC3)c(=O)c2cc1OCC	-4.2	-2.6	1.8	-1.6	6.5
Cc1nn(CC(=O)NCc2cccc(F)c2)c(=O)c2c(C)n(-c3ccc(Cl)cc3)nc12	·	1.2	-0.1	·	6.1
COc1ccccc1C(=O)N1CCC(C(=O)c2ccc(F)cc2)CC1	16.5	-4.0	0.7	-10.0	-31.9*
Cc1ccc(C)c(Cn2c(=O)n(CCCC(=O)NCCc3ccc(Cl)cc3)c(=O)c3ccccc32)c1	·	-0.8	10.8	·	-2.2
Cc1ccc(-c2[nH]ncc2CNCCc2cnn(-c3ccccc3)c2)cc1C	11.1	-12.8	34.1*	-10.3	-27.1
Cc1ccc(C(=O)N(Cc2nnc(-c3ccc(Cl)cc3)o2)C2CC2)o1	4.4	1.7	-0.6	-10.4	0.6
COc1ccccc1CNC(=O)c1cnn2c(C)c(Cc3ccc(F)cc3)c(C)nc12	·	2.6	-1.6	·	18.8
CCOc1ccc(OCC)c(Nc2nc3ccc(Cl)cc3n3cnnc23)c1	·	0.3	0.7	·	-36.5*
O=c1c2cc3c(cc2nc2sc(Nc4ccc(F)c(Cl)c4)nn12)OCO3	·	3.0	54.8*	·	5.3
SMILES	TRPV1 agonist	D1 potentiator	D1 agonist	TRPV1 PAM	D1 antag
Cc1ccc(-n2nc(CO)c(C(=O)NC(C)CCCc3ccccc3)n2)cc1C (stereo not given)	·	-0.8	24.2	·	6.1
O=C(Nc1ccc(Br)c2cccnc12)c1cccc2ccccc12	·	3.5	0.8	·	-1.7
CCOC(=O)C1CCN(C(=O)c2[nH]c3ccc(OC)cc3c2C)CC1	-2.2	0.6	2.3	-4.7	-67.3*
CCOC(=O)c1cnc2ccc(OCC)cc2c1N1CCN(c2cccc(Cl)c2)CC1	·	-1.9	7.1	·	5.4
CCC(C)c1ccc(S(=O)(=O)Nc2cccnc2)cc1 (stereo not given)	6.9	-3.5	18.1	8.0	-51.3*
Cc1ccc(NC(=O)Cc2nn(C)c(=O)c3ccccc23)cc1F	-3.0	-5.8	16.7	10.9	-66.2*
CCO[C@H]1OC(C(=O)NC2CC2)=C[C@@H](c2ccc3c(c2)OCO3)[C@@H]1CCCO	5.0	-1.3	-3.2	-2.8	-6.9
Clc1ccc(-c2nc3nc4ccccc4nc3n2Cc2ccco2)cc1	18.7	-10.4	1.9	-9.5	-41.0*
O=C(O)c1cccc(CN2C(=O)c3ccccc3C2=O)c1	-1.3	-3.8	0.6	-8.8	8.8
CCOc1cc(C(=O)Nc2ccc(F)cc2)cc(Br)c1OC	?	-1.1	9.8	-10.8	-53.3*
COc1ccc(S(=O)(=O)NCc2ccc3c(c2)OCO3)cc1OC	3.6	-7.8	0.5	5.9	-54.8*
Clc1ccc(CSc2snnc2-c2ccccc2)c(Cl)c1	2.9	-5.2	51.1*	-6.6	-10.0
CN(C)c1ccc(C(=O)/C=C/c2ccccc2)cc1	?	-4.2	1.9	-5.9	-6.3
O=C(c1cccc([N+](=O)[O-])c1)N1CCN(Cc2ccc3c(c2)OCO3)CC1	2.1	-6.8	7.3	0.4	-30.5*
CCOC(=O)C(=O)c1csc(NC(=O)CCSc2ccc(C)cc2)n1	1.3	-1.1	3.6	7.6	-78.7*
CN(C)c1ccc(-c2nc(-c3cccs3)c(-c3cccs3)[nH]2)cc1	·	-1.4	3.3	·	13.8
CC1CCN(S(=O)(=O)c2cnc(Cl)c(Br)c2)CC1	23.3	-6.5	55.5*	-6.4	3.0
Cc1ccc(NC(=O)Cn2c(=O)n(-c3ccc(C)cc3)c(=O)c3ccc(C(=O)NCc4ccccc4Cl)cc32)cc1	·	-1.2	12.9	·	13.2
COC(=O)c1ccc(NC(=O)CSc2ccccc2)cc1	4.0	-3.7	2.1	2.2	-75.2*
CC(=O)N1c2ccccc2C(=O)C1N1CCN(c2cccc(C)c2C)CC1 (stereo not given)	·	-1.5	4.4	·	-0.9
N/C(=N\OC(=O)COc1ccc([N+](=O)[O-])cc1)c1cccnc1	-3.3	37.6*	1.6	4.9	-1.9
COc1ccc(NC(=O)c2oc3ccccc3c2NC(=O)COc2ccc(C(C)C)cc2)c(OC)c1	·	-0.3	1.0	·	-0.2
COc1ccc(C(C)NC(=O)C2CCCC2)cc1OC (stereo not given)	2.7	4.7	8.4	-2.1	-47.6*
O=C(O)CCC(=O)N1CCN(c2cccc(Cl)c2)CC1	-1.7	-4.9	4.3	22.6	4.4
COc1cc(NC(=O)c2cc3c(=O)oc4ccc(C)cc4c3s2)cc(OC)c1OC	·	-2.7	0.2	·	13.3
